Experimental data reported in PubChem BioAssay (NCATS).

Test: High-throughput drug toxicity screening in the BPDCN cell line Cal-1 (AID 1224825)
Conditions: Cal-1 BPDCN cell viability, qHTS; at 45.8 µM (top of the series) unless noted
From the text: Blastic plasmacytoid dendritic cell neoplasm (BPDCN) is a rare, aggressive and largely incurable hematologic malignancy originating from plasmacytoid dendritic cells (pDCs). Although an initial response to chemotherapy is common, BPDCN prognosis is extremely poor and most patients relapse with drug-resistant disease leading to a median overall survival of ~1 year after diagnosis. To explore novel potential therapeutic strategies in BPDCN, we performed a high-throughput drug toxicity screening in BPDCN cell liens, using of a library of 1,912 small molecules, enriched for compounds that are either approved or in early stages of development for cancer therapy.
A total of 500 exponentially growing Cal-1 cells were seeded per well in 5 uL of media (RPMI + Glutamine, without phenol red plus10% FBS and 1X Pen/Strep) into 1536-well solid white high base tissue culture treated Greiner One Bio Plates (789173-F), using a multidrop combi dispenser and a small sterile cassette. Compounds and controls totaling 23nL per well (negative control DMSO and positive control 9.2 uM Bortezomib-final) were immediately added to the plates using a 1536 head pin tool from Kalypsys. The plates were then covered with stainless steel gasket lids from Kalypsys and incubated for 48 hours at 37C under 95% relative humidity with 5% CO2. After 48 hours, the plates were removed and allowed to reach room temperature before 3 uL of Cell Titer Glo reagent (Promega) were added using an Aurora Flying Reagent Dispenser Bioraptor. The plates were then spun at 1000 rpms to remove bubbles and incubated for 15 minutes at room temperature before reading on a ViewLux using a luminescent filter with a 10 second exposure. The relative luciferase units were used to calculated percent activity using DMSO as 100% and Bortezomib as 0%.

**Q.** Which viability (% of control) does the source give for `Cn1ccc2cc3c(cc21)CCN3C(=O)Nc1cccnc1` here?
**A.** Its viability (% of control) is 69.5%.

**Q.** With `COc1cc2c(c(OC)c1OC)-c1ccc(OC)c(=O)cc1[C@@H](NC(C)=O)CC2` as the molecule, how does the viability (% of control) read?
**A.** The viability (% of control) was 11.2%.

**Q.** With `Clc1ccc2c(c1)C(N1CCNCC1)=Nc1ccccc1O2` as the molecule, how does the viability (% of control) read?
**A.** The viability (% of control) was 102%.

**Q.** Which viability (% of control) does the source give for `O=C(c1ccc(F)cc1)C1CCN(CCn2c(=O)[nH]c3ccccc3c2=O)CC1` here?
**A.** The viability (% of control) was 112%.

**Q.** Which viability (% of control) does the source give for `Clc1ccccc1C(c1ccccc1)(c1ccccc1)n1ccnc1` here?
**A.** Its viability (% of control) is 74%.

**Q.** With `CCOC(=O)Nc1ccc(NCc2ccc(F)cc2)nc1N` as the molecule, how does the viability (% of control) read?
**A.** The viability (% of control) was 96.5%.

**Q.** For `CC(C)(Oc1ccc(C2CC2(Cl)Cl)cc1)C(=O)O` (stereo not given), which viability (% of control) is on record?
**A.** Its viability (% of control) is 9.42% [at 92.2 µM].

**Q.** Which viability (% of control) does the source give for `CN1CCC(=C2c3ccccc3C=Cc3ccccc32)CC1` here?
**A.** The viability (% of control) was 35%.

**Q.** Which viability (% of control) does the source give for `CC1(CN2CCC(n3c(=O)[nH]c4ccccc43)CC2)OCc2ccccc2-n2cccc21` (stereo not given) here?
**A.** The viability (% of control) was 102%.

**Q.** With `CC[N+](CC)(CC)CCOc1cccc(OCC[N+](CC)(CC)CC)c1OCC[N+](CC)(CC)CC` as the molecule, how does the viability (% of control) read?
**A.** The viability (% of control) was 111%.

**Q.** For `CN(C)CCCN1c2ccccc2CCc2ccc(Cl)cc21`, which viability (% of control) is on record?
**A.** The viability (% of control) was 11.8%.

**Q.** For `Clc1ccc(C(c2ccccc2Cl)C(Cl)Cl)cc1` (stereo not given), which viability (% of control) is on record?
**A.** The viability (% of control) was 18.1%.

**Q.** With `OCCN1CCN(CCCN2c3ccccc3Sc3ccc(C(F)(F)F)cc32)CC1` as the molecule, how does the viability (% of control) read?
**A.** The viability (% of control) was 6.77%.

**Q.** With `NC(=O)OCC(COC(N)=O)c1ccccc1` as the molecule, how does the viability (% of control) read?
**A.** Its viability (% of control) is 96.1%.

**Q.** With `COc1cc2nc(N(C)CCCNC(=O)C3CCCO3)nc(N)c2cc1OC` (stereo not given) as the molecule, how does the viability (% of control) read?
**A.** The viability (% of control) was 115%.

**Q.** Which viability (% of control) does the source give for `Cc1ccc(-c2cc(C(F)(F)F)nn2-c2ccc(S(N)(=O)=O)cc2)cc1` here?
**A.** Its viability (% of control) is 90.2%.

**Q.** With `CC(C)NCC(O)COc1ccc(CCOCC2CC2)cc1` (stereo not given) as the molecule, how does the viability (% of control) read?
**A.** The viability (% of control) was 97%.

**Q.** With `CC12CC3CC(C)(C1)CC(N)(C3)C2` as the molecule, how does the viability (% of control) read?
**A.** The viability (% of control) was 17.7%.

**Q.** With `CN(C)C(=N)N=C(N)N` as the molecule, how does the viability (% of control) read?
**A.** Its viability (% of control) is 99.5%.

**Q.** With `O=C(CCCN1CCC(O)(c2ccc(Cl)cc2)CC1)c1ccc(F)cc1` as the molecule, how does the viability (% of control) read?
**A.** Its viability (% of control) is 48.3%.

**Q.** With `C[C@H]1c2cccc(O)c2C(O)=C2C(=O)[C@]3(O)C(O)=C(C(N)=O)C(=O)[C@@H](N(C)C)[C@@H]3[C@@H](O)[C@@H]21` as the molecule, how does the viability (% of control) read?
**A.** The viability (% of control) was 19.9%.

**Q.** For `CC(CCc1ccc(O)cc1)NCCc1ccc(O)c(O)c1` (stereo not given), which viability (% of control) is on record?
**A.** The viability (% of control) was 9.22%.

**Q.** With `OCCN(CCO)c1nc(N2CCCCC2)c2nc(N(CCO)CCO)nc(N3CCCCC3)c2n1` as the molecule, how does the viability (% of control) read?
**A.** Its viability (% of control) is 95.3%.

**Q.** For `Fc1ccc([C@@H]2CCNC[C@H]2COc2ccc3c(c2)OCO3)cc1`, which viability (% of control) is on record?
**A.** Its viability (% of control) is 79%.

**Q.** Which viability (% of control) does the source give for `CC(COc1ccccc1)N(CCCl)Cc1ccccc1` (stereo not given) here?
**A.** The viability (% of control) was 45%.

**Q.** Which viability (% of control) does the source give for `Cc1ccccc1N1C(=O)c2cc(S(N)(=O)=O)c(Cl)cc2NC1C` (stereo not given) here?
**A.** Its viability (% of control) is 108%.

**Q.** With `Cc1cc(C(C)(C)C)cc(C)c1CC1=NCCN1` as the molecule, how does the viability (% of control) read?
**A.** The viability (% of control) was 12.2%.

**Q.** For `CS(=O)(=O)CCNCc1ccc(-c2ccc3ncnc(Nc4ccc(OCc5cccc(F)c5)c(Cl)c4)c3c2)o1`, which viability (% of control) is on record?
**A.** Its viability (% of control) is 2.82%.

**Q.** Which viability (% of control) does the source give for `Nc1nnc(-c2cccc(Cl)c2Cl)c(N)n1` here?
**A.** The viability (% of control) was 36.7%.

**Q.** For `CCCNCC(O)COc1ccccc1C(=O)CCc1ccccc1` (stereo not given), which viability (% of control) is on record?
**A.** The viability (% of control) was 1.7%.

**Q.** For `Clc1ccc2nsnc2c1NC1=NCCN1`, which viability (% of control) is on record?
**A.** Its viability (% of control) is 57%.

**Q.** For `CCC1(c2ccccc2)C(=O)NCNC1=O`, which viability (% of control) is on record?
**A.** Its viability (% of control) is 8.03%.

**Q.** With `O=C1N(c2ccccc2)c2ccccc2C1(Cc1ccncc1)Cc1ccncc1` as the molecule, how does the viability (% of control) read?
**A.** Its viability (% of control) is 130%.

**Q.** Which viability (% of control) does the source give for `C[C@](N)(Cc1ccc(O)c(O)c1)C(=O)O` here?
**A.** The viability (% of control) was 66%.

**Q.** With `Nc1c2c(nc3ccccc13)CCCC2` as the molecule, how does the viability (% of control) read?
**A.** Its viability (% of control) is 101%.

**Q.** For `CN1C2CCC1CC(OC(=O)C(CO)c1ccccc1)C2` (stereo not given), which viability (% of control) is on record?
**A.** The viability (% of control) was 113%.

**Q.** With `COc1ccccc1OCCNCC(O)COc1cccc2[nH]c3ccccc3c12` (stereo not given) as the molecule, how does the viability (% of control) read?
**A.** Its viability (% of control) is 89.8%.

**Q.** Which viability (% of control) does the source give for `NCCS(=O)(=O)O` here?
**A.** Its viability (% of control) is 133%.

**Q.** With `CN(C)c1nc(N(C)C)nc(N(C)C)n1` as the molecule, how does the viability (% of control) read?
**A.** Its viability (% of control) is 106%.

**Q.** With `CC(C(=O)O)c1cccc(C(=O)c2ccccc2)c1` (stereo not given) as the molecule, how does the viability (% of control) read?
**A.** Its viability (% of control) is 103%.
